From PubChem BioAssay come the findings set out here.

Assay [1] can be described thus: Wnt pathway potentiators raising nuclear beta-catenin – imaging, WNT3A-conditioned medium, mouse C2C12, NPC library, primary screen (AID 1117326; in the data active = nuclear beta-catenin stimulation mostly above about 4.2%, no sharp cut-off; inactive = mostly below about 10%). Particulars: stronger effect = higher value.
A short description of assay [2]: stimulators of insulin release from INS-1E, primary screen, cell-based, 5 mM glucose, NPC library (AID 1117329;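 active = compound raises insulin release from rat beta cells at 5 mM glucose, no numeric limit stated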). To be noted: rat INS-1E insulin secretion, at 10 µM, stronger effect = higher value.
Assay [3] is described as follows: growth inhibition of GSK3B-pretreated HCT116 cells – cell-based, CellTiter-Glo, 0.2 to 20 µM (AID 1117336;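 active = compounds lowering colon cancer cell viability after pretreatment blocking the GSK3B kinase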). To be noted: HCT116 viability after GSK3B inhibitor, at 20 µM, stronger effect = higher value.
A short description of assay [4]: inhibition of endothelial tube formation, primary screen, imaging, VEGF stimulated, CD31 staining, tube area, NPC library (AID 1117340;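 active = compound that reduces growth-factor-driven endothelial tube area in a mixed cell culture, no cutoff stated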). Particulars: VEGF-stimulated ADSC/ECFC co-culture, at 10 µM, stronger effect = higher value.
Assay [5] in a line: GLP1 release stimulators, primary, NCI-H716, NPC library (AID 1117341;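 active = compound raises GLP1 secretion from the human gut endocrine cells, with no numeric limit stated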). Particulars: NCI-H716 cells, at 10 µM, stronger effect = higher value.
Assay [6] in a line: HCT116 colon cancer cell growth inhibition, primary screen, CellTiter-Glo luminescence, NPC library (AID 1117342;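 active = compounds that lower survival of HCT116 colon cancer cells in the luminescence readout, no numeric limit stated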). Particulars: at 20 µM (top of the series). In general terms: In ATP-based viability assays light output follows the ATP content of the culture.
Assay [7] in a line: reduced SW480 viability measured with CellTiter-Glo, NPC library, primary (AID 1117343;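 active = compounds that lower viability of the colon cancer cells in the luminescence readout, with no numeric limit stated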). Particulars: CellTiter-Glo luminescence; at 20 µM (top of the series) unless noted.
Assay [8] can be described thus: NPC library primary testing for decreased DLD-1 cell viability via CellTiter-Glo (AID 1117346;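 active = compounds that lower survival of DLD-1 colon cancer cells in the luminescence readout, no cutoff given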). To be noted: DLD-1 viability, CellTiter-Glo luminescence; at 20 µM (top of the series).
The nature of assay [9]: EMT-state selective cytotoxicity in co-culture – imaging, PC-3E GFP, TEM4-18 mCherry, primary screen (AID 1345086;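 active = compounds killing one labelled cell type while sparing the other, by normalised counts and ratio limits, not self-fluorescent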;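 as to all read-outs here: cells exposed to compound for 72 h before imaging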;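 as to red/green cell ratio (normalised): normalised mesenchymal count divided by normalised epithelial count so high means epithelial killing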). To be noted: PC-3E GFP / TEM4-18 mCherry co-culture, imaging cell counts, at 1 µM; for red/green cell ratio (normalised): actives lie on both sides, counts scaled to control wells, 1 = unselective.
Assay [10] can be described thus: viability loss with induced miR-34 in A549 – imaging, A549 dox-inducible miR-34, nuclei and caspase counts, primary screen (AID 1347080;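 active = compounds whose cell count with miR-34 switched on is under 0.7 times the count with it off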). Particulars: A549 miR-34 inducible, Hoechst nuclei count, 48 h.
For assay [11], the target named is NAD(+) hydrolase SARM1 (Homo sapiens) (UniProt Q6SZW1). The experiment in a line: blocking NAD cleavage by SARM1 SAM-TIR – cell lysate, NAD-Glo luminescence (AID 1508614).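 Also: higher remaining NAD means stronger inhibition of SARM1 NADase.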 To be noted: SAM-TIR HEK293T lysate NADase, at 1 µM, stronger effect = higher value.
Assay [12] in a line: compounds altering viability of human ES cells (AID 493140; call rule not given here;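 also: cells exposed to compounds for four days before counting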). To be noted: human embryonic stem cell survival screen; stronger effect = higher value.
Assay [13] in a line: P. berghei load reduction in hepatocytes – cell-based, HepG2, luciferase luminescence, HepG2 viability, primary screen (AID 624349; in the data active = parasite load remaining mostly below about 12%, no sharp cut-off; inactive = mostly above about 10%;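 also: 100% = mean of DMSO negative control wells on the same plate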). Particulars: P. berghei liver stage in HepG2, luciferase luminescence, concentration not given here; parasite load remaining: stronger effect = lower value; viability: measured here: HepG2 viability without parasites.
Assay [14] in a line: MELAS cybrid and Rieske KO viability enhancers – cell-based, MELAS cybrids, Rieske KO mouse fibroblasts, CellTiter-Glo, primary screen (AID 1508586;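 active = mean z-score across replicates of 1.96 or higher in either the MELAS or the Rieske mutant cell line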;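 also: z relative to plate mean and SD of compound and empty wells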). Particulars: low glucose.
Setting [15] is: measured here: epithelial PC-3E GFP cell survival.
[16] abbreviates: measured here: mesenchymal TEM4-18 mCherry cell survival.
Where [17] appears, read: stronger effect = lower value, cell number ratio, induced over uninduced.
Where [18] appears, read: measured here: relative caspase fold change +Dox/-Dox.
Setting [19] is: measured here: total cells with miR-34 induction, stronger effect = lower value.
Where [20] appears, read: measured here: total cells without miR-34 induction.

Activity calls are given as the source filed them.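 The calls were made as follows, unless noted: active = compound whose remaining NAD level is above about 45 nM (limit read from the data); inactive = the rest.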

Sequence of NAD(+) hydrolase SARM1 (Homo sapiens) (Q6SZW1 whole entry, looked up): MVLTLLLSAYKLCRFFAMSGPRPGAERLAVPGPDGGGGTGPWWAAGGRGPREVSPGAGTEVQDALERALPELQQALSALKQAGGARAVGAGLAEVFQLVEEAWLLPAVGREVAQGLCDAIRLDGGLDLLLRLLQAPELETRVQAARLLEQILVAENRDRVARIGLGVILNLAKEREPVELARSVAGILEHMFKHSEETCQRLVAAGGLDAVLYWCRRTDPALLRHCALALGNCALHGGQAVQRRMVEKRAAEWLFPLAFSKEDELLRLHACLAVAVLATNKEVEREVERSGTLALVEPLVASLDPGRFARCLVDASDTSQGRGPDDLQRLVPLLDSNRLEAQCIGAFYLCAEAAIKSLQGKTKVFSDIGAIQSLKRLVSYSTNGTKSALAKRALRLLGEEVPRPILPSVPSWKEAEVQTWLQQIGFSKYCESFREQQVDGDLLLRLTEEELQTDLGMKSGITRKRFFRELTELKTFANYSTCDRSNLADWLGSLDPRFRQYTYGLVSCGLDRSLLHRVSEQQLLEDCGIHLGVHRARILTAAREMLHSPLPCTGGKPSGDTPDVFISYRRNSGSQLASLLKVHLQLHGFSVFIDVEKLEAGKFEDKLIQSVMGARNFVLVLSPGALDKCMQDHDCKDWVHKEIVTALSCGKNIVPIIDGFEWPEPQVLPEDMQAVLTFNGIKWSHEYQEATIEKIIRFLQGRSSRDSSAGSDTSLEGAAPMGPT

Consider `Cc1ncc(CSSCc2cnc(C)c(O)c2CO)c(CO)c1O`, for which the nuclear beta-catenin stimulation in assay [1] (at 10 µM) was 0.2% (inactive); in [1] (stimulation, at 2 µM), -2.2%. For the same compound, the insulin secretion stimulation in assay [2] is 1.7% (inactive). For the same compound, the viability decrease in assay [3] is 4.2% (inactive). Further, in assay [4], the tube area decrease was -25.7% (inactive). In addition, the GLP1 secretion stimulation in assay [5] is 6.7% (inactive). Moreover, the inhibition of viability in [6] was 14.3% (inactive). The viability decrease (inhibition) was 6.1% (inactive) in [7] and 15.6% (inactive) in assay [8]. Further, in assay [9], the red/green cell ratio (normalised) was 0.89 (inactive). Further, the values for the normalised cell number in assay [9] (setting [15]) and in assay [9] (setting [16]) were 1.03 and 0.92, respectively. Moreover, the values for the fold change in assay [10] (setting [17]) and in [10] (setting [18]) were 0.95 (inactive) and 0.868, respectively. The cell count in assay [10] (setting [19]) stood at 8920; in [10] (setting [20]), 9390. In addition, the remaining NAD in [11] was 10 nM (inactive).

Regarding `CC(C)COC(=O)c1ccc(N)cc1`, the nuclear beta-catenin stimulation is 0.2% (inactive) in assay [1] (at 10 µM) and 0.4% in assay [1] (stimulation, at 2 µM). For the same compound, in assay [2], the insulin secretion stimulation was -1.9% (inactive). Besides, the viability decrease in [3] is -5.95% (inactive). The tube area decrease in assay [4] is 0.5% (inactive). In assay [5], the GLP1 secretion stimulation was 0.9% (inactive). In addition, the inhibition of viability in [6] is 6.2% (inactive). The viability decrease (inhibition) in assay [7] was 61.3% (active); in assay [8] it was 12.5% (inactive). Further, the red/green cell ratio (normalised) in [9] is 1.09 (inactive). Also, the normalised cell number in assay [9] (setting [15]) stood at 0.86; in assay [9] (setting [16]), 0.93. Also, the fold change in assay [10] (setting [17]) is 0.964 (inactive); in assay [10] (setting [18]), 0.986. For the same compound, the results for the cell count in assay [10] (setting [19]) and in [10] (setting [20]) were 8750 and 9080, respectively. Besides, the remaining NAD in [11] is 10 nM (inactive).

Regarding `CC(=O)N[C@@H](CCC(N)=O)C(=O)O`, the nuclear beta-catenin stimulation in [1] (at 10 µM) is -2.5% (inactive); in assay [1] (stimulation, at 2 µM), 0.1%. In addition, in assay [2], the insulin secretion stimulation is 2.8% (inactive). Also, in [3], the viability decrease is -2.5% (inactive). Besides, in assay [4], the tube area decrease was 12.1% (inactive). Further, the GLP1 secretion stimulation in assay [5] was -3.6% (inactive). Also, in assay [6], the inhibition of viability was 0.7% (inactive). Moreover, the viability decrease (inhibition) in assay [7] was 9.6% (inactive); in [8] it was -3.7% (inactive). Besides, the red/green cell ratio (normalised) in assay [9] was 0.96 (inactive). For the same compound, the normalised cell number in [9] (setting [15]) amounted to 0.97; in assay [9] (setting [16]), 0.93. In addition, the fold change was 0.922 (inactive) in assay [10] (setting [17]) and 0.675 in [10] (setting [18]). The results for the cell count in assay [10] (setting [19]) and in assay [10] (setting [20]) were 8950 and 9710, respectively. Further, in assay [11], the remaining NAD is 10 nM (inactive).

As for `CC(=O)Nc1ccc(C(=O)O)cc1`, the nuclear beta-catenin stimulation is -0.6% (inactive) in [1] (at 10 µM) and 0.4% in [1] (stimulation, at 2 µM). In addition, the insulin secretion stimulation in [2] was -1.8% (inactive). Besides, the viability decrease in assay [3] is -11.6% (inactive). Further, the tube area decrease in assay [4] was -12.7% (inactive). Moreover, the GLP1 secretion stimulation in assay [5] is -0.1% (inactive). Moreover, the inhibition of viability in assay [6] was -18.3% (inactive). Besides, the values for the viability decrease (inhibition) in assay [7] and in assay [8] were 13.7% (inactive) and 11.3% (inactive), respectively. The red/green cell ratio (normalised) in assay [9] was 1.14 (inactive). In addition, the figures for the normalised cell number in assay [9] (setting [15]) and in assay [9] (setting [16]) were 0.87 and 0.99, respectively. Besides, the values for the fold change in [10] (setting [17]) and in assay [10] (setting [18]) were 0.937 (inactive) and 1.06, respectively. The results for the cell count in assay [10] (setting [19]) and in [10] (setting [20]) were 9250 and 9880, respectively. The remaining NAD in [11] is 10 nM (inactive).

A word on the viability: it is a read-out of living cells in per cent, often relative to untreated cells. For `CN(C/C=C/c1ccccc1)Cc1cccc2ccccc12`, the survival in [12] was 21.7 (inactive). The parasite load remaining in [13] is 71.6% (inactive). The compound further registered a viability in [13] of 71.3%. For the same compound, the nuclear beta-catenin stimulation was 2.1% (inactive) in assay [1] (at 10 µM) and 1.8% in assay [1] (stimulation, at 2 µM). Also, the insulin secretion stimulation in assay [2] is 14.3% (inactive). For the same compound, the viability decrease in assay [3] was 86.7% (active). Also, in assay [4], the tube area decrease was -3.5% (inactive). Further, in assay [5], the GLP1 secretion stimulation is 0.7% (inactive). For the same compound, in assay [6], the inhibition of viability was 85.3% (active). Also, the viability decrease (inhibition) in [7] was 95.4% (active); in [8] it was 74.5% (active). In addition, the red/green cell ratio (normalised) in assay [9] is 1.01 (inactive). Moreover, the normalised cell number in assay [9] (setting [15]) was found to be 1.19; in [9] (setting [16]), 1.2. The results for the fold change in [10] (setting [17]) and in [10] (setting [18]) were 0.954 (inactive) and 0.94, respectively. Moreover, the cell count in assay [10] (setting [19]) turned out to be 8810; in assay [10] (setting [20]), 9230. Besides, the z-score in assay [14] (MELAS cybrid survival, CellTiter-Glo 48 h, stronger effect = higher value) was -0.0397 (inactive); in assay [14] (Rieske KO mouse fibroblast survival, CellTiter-Glo 72 h) it was -0.28. For the same compound, the remaining NAD in assay [11] is 10 nM (inactive).
